Source: the supplement of paper PMC8007513
Counter-ions that a name gives are not always drawn. ± gives the standard error. Out of some 1,300 compounds screened, about 75 (6%) showed an effect of 50% or more. The entries come from a sample that favours strong results as a whole.

System: Trichoderma virens ATCC 9645
Assay: growth yield (OD600) relative to untreated control; higher = less growth inhibition
Conditions: compound concentration: 100 uM
Procedure, shortened: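 Growth appears as means of duplicate screens, relative to the control containing neither agent. To obtain it, OD600 was read on a BioTek EL800 at 40 h and 72 h. The cultures were 100 μl aliquots in 96-well plates at 30 °C, holding Trichoderma virens ATCC 9645 spores at 15,000 spores ml^−1 in potato dextrose broth, library compounds at 100 μM final, and, in some wells, a biocide at 200 ng ml^−1.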

Structure (SMILES) | growth yield (40 h) | growth yield (72 h)
CCNCC(O)c1cccc(O)c1 (stereo not given) [Etilefrine hydrochloride] | 105 ± 3% | 103.1 ± 0.94%
CC[C@H](C)[C@H]1O[C@]2(C=C[C@@H]1C)C[C@@H]1C[C@@H](C/C=C(\C)[C@@H](O[C@H]3C[C@H](OC)[C@@H](O[C@H]4C[C@H](OC)[C@@H](O)[C@H](C)O4)[C@H](C)O3)[C@@H](C)/C=C/C=C3\CO[C@@H]4[C@H](O)C(C)=C[C@@H](C(=O)O1)[C@]34O)O2.CO[C@H]1C[C@H](O[C@H]2[C@H](C)O[C@@H](O[C@@H]3/C(C)=C/C[C@@H]4C[C@@H](C[C@]5(C=C[C@H](C)[C@@H](C(C)C)O5)O4)OC(=O)[C@@H]4C=C(C)[C@@H](O)[C@H]5OC/C(=C\C=C\[C@@H]3C)[C@]54O)C[C@@H]2OC)O[C@@H](C)[C@@H]1O [Avermectin B1] | 107 ± 5.6% | 105 ± 2.3%
C#CCN(C)[C@H](C)Cc1ccccc1 [Selegiline hydrochloride] | 102 ± 1.4% | 104 ± 5%
CC1OC(OC2/C=C/C=C/C=C/C=C/CC/C=C/C=C/[C@H](C)[C@@H](O)[C@@H](C)[C@H](C)OC(=O)CC(O)CC(O)CC(O)CCC(O)C(O)C[C@]3(O)CC(O)C(C(=O)O)C(C2)O3)C(O)C(N)C1O (stereo not given in full) [Nystatine] | 97.4 ± 5.6% | 107.3 ± 0.94%
COc1cccc(C2(O)CCCCC2CN(C)C)c1 (stereo not given) [Tramadol hydrochloride] | 101 ± 1.3% | 99.8 ± 2.1%
CCC(=O)O[C@@](Cc1ccccc1)(c1ccccc1)[C@@H](C)CN(C)C [Levopropoxyphene napsylate] | 106 ± 2.9% | 103 ± 3.4%
C[C@@H]1C[C@@H]([C@H](O)CC2CC(=O)NC(=O)C2)C(=O)[C@@H](C)C1 [Cycloheximide] | 46.7 ± 7.3% | 75.5 ± 5.5%
CCCC(C)C1(CC)C(=O)NC(=O)NC1=O (stereo not given) [Pentobarbital] | 101.3 ± 0.95% | 102 ± 1.7%
CCN(CC)C(C)C(=O)c1ccccc1 (stereo not given) [Amfepramone hydrochloride] | 102 ± 3% | 99 ± 3.1%
Oc1cc(Cl)ccc1Oc1ccc(Cl)cc1Cl [Triclosan] | 6.99 ± 4.1% | 3.25 ± 0.1%
C[C@]12C/C(=C/O)C(=O)C[C@@H]1CC[C@@H]1[C@@H]2CC[C@@]2(C)[C@H]1CC[C@]2(C)O [Oxymetholone] | 96.9 ± 9.2% | 91.5 ± 4.8%
NCC(CC(=O)O)c1ccc(Cl)cc1 (racemic) [Baclofen (R,S)] | 105 ± 4.1% | 105 ± 4.7%
CNCC(O)c1ccc(O)cc1 (racemic) [(+,-)-Synephrine] | 105 ± 4.3% | 100 ± 2.3%
CCCCCC[C@H]1C(=O)O[C@H](C)[C@H](NC(=O)c2cccc(NC=O)c2O)C(=O)O[C@@H](C)[C@@H]1OC(=O)CC(C)C [Antimycin A] | 27.5 ± 1.1% | 49.6 ± 2.6%
O=C([O-])c1ccccc1-c1c2cc(Br)c(=O)cc-2oc2[c]([Hg+])c([O-])c(Br)cc12.[Na+].[Na+].[OH-] [Merbromin] | 2.54 ± 0.95% | 2.2 ± 0.94%
C=CCC1(CC(C)C)C(=O)NC(=O)NC1=O [Butalbital] | 98.2% | 96.5%
CN[C@@H]1[C@@H](O)[C@@H](O[C@@H]2[C@@H](O)[C@H](O[C@H]3O[C@H](CN)CC[C@H]3N)[C@@H](N)C[C@H]2N)OC[C@]1(C)O.CN[C@@H]1[C@@H](O)[C@@H](O[C@@H]2[C@@H](O)[C@H](O[C@H]3O[C@H]([C@@H](C)N)CC[C@H]3N)[C@@H](N)C[C@H]2N)OC[C@]1(C)O.CN[C@@H]1[C@@H](O)[C@@H](O[C@@H]2[C@@H](O)[C@H](O[C@H]3O[C@H]([C@@H](C)NC)CC[C@H]3N)[C@@H](N)C[C@H]2N)OC[C@]1(C)O [Gentamicine sulfate] | 101% | 97.3%
O=C(CCCN1CCC(n2c(=O)[nH]c3ccccc32)CC1)c1ccc(F)cc1 [Benperidol] | 102 ± 5.2% | 99.9 ± 7.2%
NC(=O)OCCCc1ccccc1 [Phenprobamate] | 104 ± 6.3% | 101 ± 4.6%
CC(=O)OCC1=C(C(=O)O)N2C(=O)[C@@H](N)[C@H]2SC1 [Cephalosporanic acid, 7-amino] | 105 ± 5.7% | 107 ± 6.2%
